M1 antag: human M1 muscarinic receptor antagonists, primary screen, CHO-K1 cells, Fluo-8 calcium fluorescence, 1536-well | Muscarinic acetylcholine receptor M1 (Homo sapiens), P11229 | CHO-K1 hM1, ACh EC80 antagonist | inhibition, % at 3 µM | hit rate 1.3% among 360,000 | AID 588852, 2011;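 active = percent inhibition above its own plate's cutoff, namely the mean of that plate's compound wells plus 3 SD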;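 also: peak over basal fluorescence ratio during 140 s after agonist addition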
Target sequence (P11229 whole entry, looked up): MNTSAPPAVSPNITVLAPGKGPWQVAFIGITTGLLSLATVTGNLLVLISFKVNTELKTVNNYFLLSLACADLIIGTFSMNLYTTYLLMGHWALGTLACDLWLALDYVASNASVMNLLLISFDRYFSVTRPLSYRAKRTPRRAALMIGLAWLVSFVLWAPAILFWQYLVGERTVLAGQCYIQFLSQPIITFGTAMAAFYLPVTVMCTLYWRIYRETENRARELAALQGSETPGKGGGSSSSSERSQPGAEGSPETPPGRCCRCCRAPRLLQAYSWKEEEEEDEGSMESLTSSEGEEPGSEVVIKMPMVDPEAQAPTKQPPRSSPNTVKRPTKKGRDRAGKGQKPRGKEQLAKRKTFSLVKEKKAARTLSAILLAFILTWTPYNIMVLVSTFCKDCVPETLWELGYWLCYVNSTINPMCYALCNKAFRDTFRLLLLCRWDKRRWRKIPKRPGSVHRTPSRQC
CHRM1 agonist: human M1 muscarinic receptor agonists, primary screen, Fluo-8 calcium fluorescence, CHO-K1 cells, HTS; AID 588814, 2011; hit rate 0.33% among 360,000; CHO-K1 hM1, agonist mode; 0% DMSO, 100% acetylcholine EC100; activation, % at 3 µM;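 active = activation above the run's mean compound activation plus 3 SD, cut at about 16% in these data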;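 also: peak over basal fluorescence ratio within a 140 s kinetic read after compound addition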
CHO-K1 Ca antag: nonselective inhibitor or artifact in parental CHO-K1 cells. hit rate 0.6% among 360,000. inhibition, % at 3 µM. AID 602250. ATP-induced calcium, Fluo-8 fluorescence;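 active = inhibition above a per-plate cutoff, the plate's mean sample inhibition plus 3 SD, cut at about 24% in these data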
M1 ag parental: counter-screen for M1 agonists: effect in parental CHO-K1 cells; Fluo-8 calcium fluorescence; scaled to maximal ATP response, vehicle zero; activation, % at 3 µM; hit rate 0.48% among 360,000; in the data active = activation above about 15%;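 also: untransfected CHO-K1 host cells lacking M1 receptor as counterscreen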
M1 PAM parental: nonselective calcium activators in parental CHO-K1 cells, primary screen, counter-screen for M1 PAM project, cell-based, Fluo-8 calcium fluorescence, full deck, 1536-well; ATP EC20; 0% at ATP EC20, 100% at ATP max; activation, % at 3 µM; hit rate 0.02% among 360,000; AID 602247, 2012;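 active = activation above the run cutoff, the mean activation of all test compounds plus 3 SD, cut at about 40% in these data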;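 also: peak over basal fluorescence ratio in a 140 s read after ATP addition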
CHRM1 PAM: human M1 muscarinic receptor positive allosteric modulators, primary screen, CHO-K1 cells, Fluo-8 calcium fluorescence, 1536-well. Muscarinic acetylcholine receptor M1 (Homo sapiens), P11229. CHO-K1 hM1, ACh EC20; 0% = ACh EC20, 100% = maximal ACh. activation, % at 3 µM. hit rate 0.088% among 360,000. AID 588819, 2011; in the data active = activation above about 19%, passing the limit was not always enough
Hits are given with their value; - = inactive. Shown are actives, neighbours in structure and some others; about 2.4% of the full set was active somewhere.

SMILES	M1 antag	CHRM1 agonist	CHO-K1 Ca antag	M1 ag parental	M1 PAM parental	CHRM1 PAM
CC(=O)Nc1c(Nc2ccccc2)c2ccccc2oc1=O	-	-	-	15.3	-	-
COc1cc2c(cc1OC)-c1nnc(C)n1C1(CCCC1)C2	-	-	27	-	-	-
CCc1cccc(C)c1NC(=O)CCNC(=O)c1cccc(C)c1	-	-	-	-	-	-
Cc1ccc(C(C)C)c(OCCCN(C)Cc2ccccc2)c1	59	-	-	-	-	-
O=C1CCCc2[nH]nc(-c3cccnc3)c21	-	-	26.0	-	-	-
CC(C)CNS(=O)(=O)c1ccc(Br)cc1N1CCC[C@@H]1CO	-	-	-	-	-	-
OC(CNCc1cccnc1)COc1ccc2ccccc2c1 (stereo not given)	-	-	-	-	-	-
O=C(NCC(c1ccco1)N1CCCC1)c1cccc(NS(=O)(=O)c2ccc(Br)cc2)c1 (stereo not given)	50.3	-	-	-	-	-
CN(C)c1ccc(NC(=O)N2CCOCC2)cc1	-	-	-	-	-	30
O=C(CCC(=O)N(CC(=O)NC1CCCC1)C1CCCCC1)Nc1ccccn1	-	-	27	-	-	-
OCCN(Cc1ccccn1)Cc1ccccn1	71.7	-	-	-	-	-
OC(C#Cc1ccccc1)(c1ccccc1)c1ccccc1	-	-	-	-	-	-
O=C(OCc1nnc(-c2ccccc2)o1)c1ccc2ccccc2n1	-	-	30	-	-	-
O=C(OCC(=O)N1CCCCCC1)c1ccc(Cl)c(S(=O)(=O)N2CCCC2)c1	-	-	-	16	-	-
Cc1c(C(=O)OC(C)C(=O)N(C)Cc2ccccc2)oc2ccccc12 (stereo not given)	-	-	-	-	-	-
Cc1ccc(-c2c(C(=O)N/N=C/c3cccs3)nnn2-c2nonc2N)cc1	-	18	-	-	-	-
CC1CCCN(CCOCCOc2ccc(Br)cc2Cl)C1 (stereo not given)	42	-	-	-	-	-
Cn1c(CN2CCCC2)nc2cc(NC(=O)c3ccco3)ccc21	-	-	-	-	-	-
COc1cc([N+](=O)[O-])ccc1NC(=O)NCC1CCN(Cc2ccc(Cl)cc2)CC1	-	-	-	17	-	-
CN1CCN(S(=O)(=O)c2cccc(C(=O)NCCC3=CCCCC3)c2)CC1	-	-	-	-	-	-
CC(C)(C)N(CC#CCC1(O)c2ccccc2-c2ccccc21)CCO	-	-	-	-	-	-
COc1ccc(-c2n(CC(=O)OC3CC(C)CCC3C(C)C)c3ccccc3[n+]2C)cc1 (stereo not given)	28	-	24	-	-	-
Cc1cc(C)n(-c2ccccc2C#N)n1	-	-	25	-	-	-
Cc1nnc(Nc2ccc(C(=O)N3CCOCC3)cc2)c2ccccc12	-	-	-	-	-	27
CC(Oc1ccc(C#N)cc1)C(=O)Nc1ccc(-n2cnnn2)cc1 (stereo not given)	-	17	-	-	-	-
SMILES	M1 antag	CHRM1 agonist	CHO-K1 Ca antag	M1 ag parental	M1 PAM parental	CHRM1 PAM
O=C(Nc1ccccc1C(=O)O)/C(=C/c1ccc([N+](=O)[O-])cc1)NC(=O)c1ccc(Br)o1	-	-	-	-	-	-
CN(C)CCCN(C(=O)CCc1ccccc1)c1nc2c(F)cccc2s1	-	-	-	17.9	-	-
CN1CCN(CC(=O)Nc2c(C#N)cnn2-c2ccccc2)CC1	-	-	-	-	-	-
O=C(COC(=O)c1ccccc1F)NC(=O)NC1CCCC1	-	-	-	-	-	-
O=C(CSc1nnc(NC(=O)c2ccc(S(=O)(=O)N3CCOCC3)cc2)s1)Nc1ccccc1C(F)(F)F	-	-	-	-	-	-
O=C(Nc1ccc(Cl)cc1C(=O)c1ccccn1)c1ccccc1	-	-	-	-	-	-
O=C(Nc1ccc(S(=O)(=O)Nc2ncccn2)cc1)C1=COCCO1	-	-	-	-	-	-

Screening results deposited in PubChem by The Scripps Research Institute Molecular Screening Center.
